The results in this text go back to PubChem BioAssay (Tox21).

Assay [1] in a line: Human pregnane X receptor (PXR) small molecule agonists, qHTS cell viability counter screen (AID 1346977). Also: nearly all actives have a fitted effect of over 50% in size. The method, boiled down:
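Measures live-cell protease fluorescence (CellTiter-Fluor) in PXR-Luc HepG2 cells treated 24hr with compounds at 37C. Cells had 5hr to attach before pin transfer of DMSO solutions.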
In general terms: Quantitative high-throughput screening tests each substance at several concentrations.

Assay [2] is described as follows: Caspase-3/7 induction in HepG2 cells by small molecules, qHTS assay (AID 1346978). Also: nearly all actives have a fitted effect of over 15% in size. The method, boiled down: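 Wild-type HepG2 cells, 2,000/well, settled 5 hr at 37 C and 5% CO2, then compound-treated for 17 hr; caspase-3/7 activity read by luminescent Caspase-Glo 3/7 after 30 min at room temperature.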
Assay [3] can be described thus: Caspase-3/7 induction in CHO-K1 cells by small molecules, qHTS cell viability counter screen (AID 1346979). Also: nearly all actives have a fitted effect of over 35% in size. The procedure, abridged:
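In the same wells as the caspase read, viability of compound-treated wild-type CHO-K1 cells was assessed using CellTiter-Fluor, added after 16hr at 37C and measured by fluorescence following 1hr further incubation.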

A short description of assay [4]: Caspase-3/7 induction in CHO-K1 cells by small molecules, qHTS assay (AID 1346980). Also: nearly all actives have a fitted effect of over 15% in size. The procedure, abridged:
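Wild-type CHO-K1 cells exposed to compounds for 17hr at 37 C, 5% CO2. Caspase-3/7 activity then measured by Caspase-Glo 3/7 luminescence after 30min at room temperature.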

The nature of assay [5]: Caspase-3/7 induction in HepG2 cells by small molecules, qHTS cell viability counter screen (AID 1346981). Also: nearly all actives have a fitted effect of over 30% in size. The method, boiled down:
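Cell viability is measured as a cytotoxicity counter screen alongside the Caspase-Glo 3/7 readout in identical wells. Wild-type HepG2 cells are treated with test compounds for 16 hr at 37 C before CellTiter-Fluor addition and a 1-hr incubation.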

Assay [6] addresses Nuclear receptor subfamily 1 group I member 2 (Homo sapiens) (UniProt O75469). Nature of the assay: Human pregnane X receptor (PXR) small molecule agonists, qHTS assay (AID 1346982). Also: nearly all actives have a fitted effect of over 35% in size. The procedure, abridged:
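Cells: HepG2 stably carrying PXR-Luc. Medium held 5% charcoal-stripped FBS. Compounds in DMSO added after 5 hr plating, incubated 24 hr, then luminescence quantified with ONE-Glo.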

The target of assay [7] is Acetylcholinesterase (Homo sapiens) (UniProt P22303). Nature of the assay: Acetylcholinesterase (AChE) small molecule antagonists: colormetric cell-based qHTS assay (AID 1347395; calls by dose curve; also: nearly all actives have a fitted effect of over 30% in size). The procedure, abridged: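 Endogenous AChE of human neuroblastoma SH-SY5Y cells was measured with an Ellman-type DTNB/acetylthiocholine mix. Compound pretreatment lasted 30 min at 37 C; substrate reaction ran 90 min at 37 C.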

Assay [8] shares this target. The assay can be described thus: Acetylcholinesterase (AChE) small molecule antagonists: enzyme-based qHTS assay (AID 1347397; calls by dose curve; also: nearly all actives have a fitted effect of over 55% in size). As to conditions: Potency: AChE enzyme activity inhibition. The procedure, abridged:
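Colorimetric DTNB read-out of thiocholine released from acetylthiocholine by recombinant human AChE (50 mU/mL as dispensed). Compounds were preincubated 30 min at RT before substrate/DTNB addition, with a 10 min RT reaction.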

The target is the same in assay [9]. Nature of the assay: Acetylcholinesterase (AChE) small molecule antagonists: fluorescence cell-based qHTS assay (AID 1347398; calls by dose curve; also: nearly all actives have a fitted effect of over 50% in size). The settings on record: Potency: AChE activity. The procedure, abridged: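 SH-SY5Y, 2,000 cells/well, attached overnight; cmpd 30 min 37 C; acetylthiocholine/Thiolite Green cocktail 40 min RT; fluorescence Ex/Em 490/520 nm.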
For assay [10] the target is unchanged. Nature of the assay: Acetylcholinesterase (AChE) small molecule antagonists: enzyme-based qHTS assay with human liver microsomes (AID 1347399; calls by dose curve; also: nearly all actives have a fitted effect of over 60% in size). As to conditions: Potency: qHTS inhibition. The procedure, abridged: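 Recombinant human AChE (50 mU/mL in the enzyme mix) and human liver microsomes (0.25 mg/mL final) were preincubated with compound and NADPH (0.25 mg/mL final) for 30 min at 37 C. Acetylthiocholine/DTNB was then added; thiocholine was read colorimetrically after 10 min at room temperature.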

Assay [11] has as its target Cytochrome P450 2D6 (Homo sapiens) (UniProt P10635). Nature of the assay: Cytochrome P450 Family 2 Subfamily D Member 6 (CYP2D6) small molecule antagonists: luciferase reporter qHTS assay (AID 1671196). Also: nearly all actives have a fitted effect of over 50% in size. The method, boiled down: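 Enzyme and proluciferin substrate were first combined with test chemical for 10 min at room temperature. Adding NADPH regeneration solution started a 1 h reaction, stopped with luciferin detection reagent and read by luminescence 20 min later.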
On the technique in general: In a reporter assay the amount or activity of a reporter protein is the signal.

Assay [12] addresses Cytochrome P450 2C19 (Homo sapiens) (UniProt P33261). The assay can be described thus: Cytochrome P450 Family 2 Subfamily C Member 19 (CYP2C19) small molecule antagonists: luciferase reporter qHTS assay (AID 1671197). Also: nearly all actives have a fitted effect of over 65% in size. The procedure, abridged: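 CYP2C19 P450-Glo, 1536-well qHTS. Cpd + enzyme/proluciferin substrate 10 min RT; + NADPH regen, 37C 1 h; stop with luciferin detection reagent, 20 min RT, luminescence (RLU). Pos ctrl ketoconazole.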

Assay [13] concerns the target Cytochrome P450 2C9 (Homo sapiens) (UniProt P11712). The assay can be described thus: Cytochrome P450 Family 2 Subfamily C Member 9 (CYP2C9) small molecule antagonists: luciferase reporter qHTS assay (AID 1671198). Also: nearly all actives have a fitted effect of over 50% in size. The procedure, abridged:
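P450-Glo proluciferin substrate with CYP2C9 enzyme; 10 min RT preincubation, then NADPH regeneration 1 h at 37C; luciferin detection reagent 20 min RT, luminescence in relative luminescence units.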

Assay [14] has as its target Cytochrome P450 1A2 (Homo sapiens) (UniProt P05177). Nature of the assay: Cytochrome P450 Family 1 Subfamily A Member 2 (CYP1A2) small molecule antagonists: luciferase reporter qHTS assay (AID 1671199). Also: nearly all actives have a fitted effect of over 50% in size. The method, boiled down: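 Compounds were incubated with CYP1A2 and a luminogenic proluciferin substrate for 10 min at room temperature before the reaction was started with NADPH regeneration solution. After 1 h, detection reagent was added and light output, proportional to CYP activity, was recorded.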

The target in assay [15] is Voltage-gated inwardly rectifying potassium channel KCNH2 (Homo sapiens) (UniProt Q12809). The assay can be described thus: Human Ether-a-go-go-Related Gene (hERG) channel small molecule antagonists: fluorescence cell-based qHTS assay (AID 1671200). Also: nearly all actives have a fitted effect of over 50% in size. The method, boiled down: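 Quantitative HTS in hERG-U2OS cells: thallium entry through the channel reports activity, read as continuous 480/540 nm fluorescence over 2 min after stimulus addition.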
(Block of hERG is tested as a sign of cardiac risk.)

In assay [16] the target is Cytochrome P450 3A4 (Homo sapiens) (UniProt P08684). Nature of the assay: Cytochrome P450 Family 3 Subfamily A Member 4 (CYP3A4) small molecule antagonists: luciferase reporter qHTS assay (AID 1671201). Also: nearly all actives have a fitted effect of over 50% in size. The procedure, abridged: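 Inhibition of CYP3A4 is measured as loss of light: the enzyme converts a proluciferin substrate to luciferin, detected luminescently. Reaction ran 1 h at room temperature with NADPH regeneration after a 10 min compound preincubation.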

SMILES strings stand for the structures. “And” between values parts separate entries of the source, which are not always exact repeats. Equal entries are not always repeated. Records with an inconclusive call do not appear. More than one record can exist for a structure, and the calls need not agree. The source made the active and inactive calls. Unless noted, calls follow the shape of the dose curve; as a rule, active = well fitted curve in the direction sought with a large enough effect in the repeat runs; inconclusive = weak or mixed curves; inactive = no such curve, though single readings can be large; an effect the other way counts as inactive or inconclusive.
Potency is read from the fitted curve at half-maximal effect.

Sequence of Cytochrome P450 2C19 (Homo sapiens) (P33261 whole entry, looked up): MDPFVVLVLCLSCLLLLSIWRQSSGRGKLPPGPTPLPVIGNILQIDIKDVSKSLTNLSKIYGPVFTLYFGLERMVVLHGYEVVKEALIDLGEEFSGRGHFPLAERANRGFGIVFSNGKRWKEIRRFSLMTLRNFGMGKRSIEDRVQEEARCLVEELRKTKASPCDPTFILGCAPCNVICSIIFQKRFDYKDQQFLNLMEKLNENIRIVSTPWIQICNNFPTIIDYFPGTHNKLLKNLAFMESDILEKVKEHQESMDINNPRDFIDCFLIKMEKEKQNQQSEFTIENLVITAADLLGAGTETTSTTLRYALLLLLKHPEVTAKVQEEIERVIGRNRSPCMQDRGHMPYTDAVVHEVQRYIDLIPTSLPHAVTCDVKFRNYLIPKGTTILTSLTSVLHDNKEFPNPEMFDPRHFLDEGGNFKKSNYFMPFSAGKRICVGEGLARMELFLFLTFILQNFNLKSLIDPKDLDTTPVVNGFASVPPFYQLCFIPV
Sequence of Cytochrome P450 1A2 (Homo sapiens) (P05177 whole entry, looked up): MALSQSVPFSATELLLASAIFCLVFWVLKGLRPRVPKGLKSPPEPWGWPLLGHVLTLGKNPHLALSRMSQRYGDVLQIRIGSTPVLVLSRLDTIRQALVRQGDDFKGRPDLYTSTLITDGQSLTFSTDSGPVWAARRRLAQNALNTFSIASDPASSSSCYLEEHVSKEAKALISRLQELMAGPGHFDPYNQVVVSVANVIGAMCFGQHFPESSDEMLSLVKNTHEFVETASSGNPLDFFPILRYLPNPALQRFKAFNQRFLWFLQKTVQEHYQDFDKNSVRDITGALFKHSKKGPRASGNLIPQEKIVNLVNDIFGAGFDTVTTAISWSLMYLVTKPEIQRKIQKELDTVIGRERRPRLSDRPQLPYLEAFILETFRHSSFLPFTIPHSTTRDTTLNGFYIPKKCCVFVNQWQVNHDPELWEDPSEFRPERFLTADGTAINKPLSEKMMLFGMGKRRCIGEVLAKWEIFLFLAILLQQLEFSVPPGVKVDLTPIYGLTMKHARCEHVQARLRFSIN
Sequence of Cytochrome P450 2D6 (Homo sapiens) (P10635 whole entry, looked up): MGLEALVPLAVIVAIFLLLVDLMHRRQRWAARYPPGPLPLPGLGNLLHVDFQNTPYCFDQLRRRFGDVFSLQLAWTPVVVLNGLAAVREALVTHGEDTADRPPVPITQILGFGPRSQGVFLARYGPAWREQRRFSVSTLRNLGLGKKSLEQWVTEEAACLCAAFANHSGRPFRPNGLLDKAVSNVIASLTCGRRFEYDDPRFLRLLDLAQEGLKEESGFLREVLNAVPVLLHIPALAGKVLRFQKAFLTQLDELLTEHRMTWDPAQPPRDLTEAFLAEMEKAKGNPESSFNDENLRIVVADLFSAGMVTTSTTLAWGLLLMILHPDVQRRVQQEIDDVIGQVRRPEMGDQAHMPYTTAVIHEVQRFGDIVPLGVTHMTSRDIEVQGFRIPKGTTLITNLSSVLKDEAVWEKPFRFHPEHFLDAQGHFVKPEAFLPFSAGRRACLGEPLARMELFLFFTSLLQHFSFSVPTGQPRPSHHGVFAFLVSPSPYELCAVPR
Sequence of Cytochrome P450 2C9 (Homo sapiens) (P11712 whole entry, looked up): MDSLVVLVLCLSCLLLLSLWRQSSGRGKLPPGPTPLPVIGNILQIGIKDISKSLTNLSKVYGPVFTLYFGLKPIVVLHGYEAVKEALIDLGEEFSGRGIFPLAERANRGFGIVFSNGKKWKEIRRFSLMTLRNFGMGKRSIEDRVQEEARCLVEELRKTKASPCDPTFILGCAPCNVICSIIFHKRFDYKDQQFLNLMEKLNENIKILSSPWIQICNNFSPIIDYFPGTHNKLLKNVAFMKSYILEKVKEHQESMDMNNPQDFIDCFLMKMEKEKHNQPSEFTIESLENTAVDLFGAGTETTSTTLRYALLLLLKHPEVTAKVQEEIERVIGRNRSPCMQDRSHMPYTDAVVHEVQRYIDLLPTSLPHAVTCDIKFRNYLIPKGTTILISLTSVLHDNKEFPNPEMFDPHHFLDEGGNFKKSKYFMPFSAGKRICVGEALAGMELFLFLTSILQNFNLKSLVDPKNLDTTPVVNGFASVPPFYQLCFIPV
Sequence of Acetylcholinesterase (Homo sapiens) (P22303 whole entry, looked up): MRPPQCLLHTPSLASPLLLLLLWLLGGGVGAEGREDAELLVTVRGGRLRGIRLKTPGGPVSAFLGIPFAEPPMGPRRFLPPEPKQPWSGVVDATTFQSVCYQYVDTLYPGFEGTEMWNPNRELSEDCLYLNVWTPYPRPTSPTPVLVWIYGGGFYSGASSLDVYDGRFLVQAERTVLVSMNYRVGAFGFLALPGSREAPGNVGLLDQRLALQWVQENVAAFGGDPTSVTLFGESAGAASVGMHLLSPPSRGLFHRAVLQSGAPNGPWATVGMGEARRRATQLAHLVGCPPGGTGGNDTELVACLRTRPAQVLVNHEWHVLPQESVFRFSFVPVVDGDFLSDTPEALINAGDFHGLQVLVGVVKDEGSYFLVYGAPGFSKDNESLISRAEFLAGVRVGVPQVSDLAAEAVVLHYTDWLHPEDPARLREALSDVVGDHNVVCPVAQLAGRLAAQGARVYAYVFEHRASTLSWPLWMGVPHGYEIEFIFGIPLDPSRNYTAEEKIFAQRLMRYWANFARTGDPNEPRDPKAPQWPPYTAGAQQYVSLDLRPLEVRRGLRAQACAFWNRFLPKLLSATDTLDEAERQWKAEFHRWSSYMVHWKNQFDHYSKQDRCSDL
Sequence of Nuclear receptor subfamily 1 group I member 2 (Homo sapiens) (O75469 whole entry, looked up): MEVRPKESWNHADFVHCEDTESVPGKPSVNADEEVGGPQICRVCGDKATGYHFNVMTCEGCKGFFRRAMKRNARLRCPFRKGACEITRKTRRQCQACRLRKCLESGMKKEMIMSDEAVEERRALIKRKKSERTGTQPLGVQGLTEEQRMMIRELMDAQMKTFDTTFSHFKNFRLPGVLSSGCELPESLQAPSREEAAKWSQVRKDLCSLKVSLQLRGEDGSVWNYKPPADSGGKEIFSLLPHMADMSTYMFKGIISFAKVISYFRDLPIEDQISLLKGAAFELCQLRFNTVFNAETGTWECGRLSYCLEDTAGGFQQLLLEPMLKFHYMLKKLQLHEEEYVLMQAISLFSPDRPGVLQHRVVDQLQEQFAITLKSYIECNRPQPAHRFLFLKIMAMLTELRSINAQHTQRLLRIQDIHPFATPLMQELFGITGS
Sequence of Voltage-gated inwardly rectifying potassium channel KCNH2 (Homo sapiens) (Q12809 whole entry, looked up): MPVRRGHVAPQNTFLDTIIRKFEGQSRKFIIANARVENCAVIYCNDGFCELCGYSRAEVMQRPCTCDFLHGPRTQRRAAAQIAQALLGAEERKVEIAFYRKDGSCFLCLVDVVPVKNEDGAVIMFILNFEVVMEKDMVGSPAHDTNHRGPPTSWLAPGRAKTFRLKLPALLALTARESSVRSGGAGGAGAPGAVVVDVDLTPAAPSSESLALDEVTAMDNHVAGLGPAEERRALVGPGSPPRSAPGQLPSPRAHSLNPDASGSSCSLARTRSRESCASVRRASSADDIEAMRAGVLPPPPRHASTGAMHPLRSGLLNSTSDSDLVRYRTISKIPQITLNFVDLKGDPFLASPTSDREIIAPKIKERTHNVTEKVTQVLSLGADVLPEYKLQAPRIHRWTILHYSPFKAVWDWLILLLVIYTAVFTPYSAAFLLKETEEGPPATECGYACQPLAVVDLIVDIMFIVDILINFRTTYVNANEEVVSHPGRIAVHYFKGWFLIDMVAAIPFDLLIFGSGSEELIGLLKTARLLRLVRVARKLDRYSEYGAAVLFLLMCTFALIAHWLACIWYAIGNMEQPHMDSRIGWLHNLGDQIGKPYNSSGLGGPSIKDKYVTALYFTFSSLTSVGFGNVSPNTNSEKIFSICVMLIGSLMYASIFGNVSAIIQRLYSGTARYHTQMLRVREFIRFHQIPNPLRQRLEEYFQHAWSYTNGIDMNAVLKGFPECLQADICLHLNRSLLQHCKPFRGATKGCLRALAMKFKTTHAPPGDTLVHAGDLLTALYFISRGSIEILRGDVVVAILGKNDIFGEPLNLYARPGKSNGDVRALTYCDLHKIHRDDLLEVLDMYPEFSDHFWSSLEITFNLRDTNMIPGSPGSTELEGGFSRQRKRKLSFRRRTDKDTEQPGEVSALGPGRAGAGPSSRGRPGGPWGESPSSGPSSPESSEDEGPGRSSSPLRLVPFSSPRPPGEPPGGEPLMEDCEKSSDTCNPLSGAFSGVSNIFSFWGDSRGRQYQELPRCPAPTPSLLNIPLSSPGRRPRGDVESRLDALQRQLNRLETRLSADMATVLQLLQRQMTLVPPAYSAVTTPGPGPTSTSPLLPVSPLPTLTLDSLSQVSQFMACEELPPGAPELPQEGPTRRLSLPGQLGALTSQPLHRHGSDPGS
Sequence of Cytochrome P450 3A4 (Homo sapiens) (P08684 whole entry, looked up): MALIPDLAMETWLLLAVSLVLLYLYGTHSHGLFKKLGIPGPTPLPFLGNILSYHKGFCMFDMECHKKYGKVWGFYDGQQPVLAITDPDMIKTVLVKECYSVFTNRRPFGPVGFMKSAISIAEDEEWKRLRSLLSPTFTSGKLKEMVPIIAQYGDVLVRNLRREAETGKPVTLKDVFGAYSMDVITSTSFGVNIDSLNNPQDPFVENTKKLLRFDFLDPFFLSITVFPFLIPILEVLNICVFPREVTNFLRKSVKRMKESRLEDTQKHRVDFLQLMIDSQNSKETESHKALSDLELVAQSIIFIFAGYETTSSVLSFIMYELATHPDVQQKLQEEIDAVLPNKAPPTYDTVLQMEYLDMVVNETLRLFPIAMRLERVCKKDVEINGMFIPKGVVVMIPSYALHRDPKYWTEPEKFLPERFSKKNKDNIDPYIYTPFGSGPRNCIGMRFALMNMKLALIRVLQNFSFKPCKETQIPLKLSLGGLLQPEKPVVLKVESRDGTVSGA

For the compound `CC(C)Nc1nc(Cl)nc(NC(C)C)n1`, the Potency result in [1], in [2], in assay [3], in assay [4], in [5] and in assay [10] was “inactive” each time. Besides, the Potency result in [11], in assay [13], in [15] and in assay [16] was “inactive” throughout. Besides, the Potency is 54.4 µM (active) and 24.3 µM (active) in [6]; “inactive and 31.7 µM (active)” in assay [7]; “inactive and 71 µM (active)” in [8]; “inactive and 31.7 µM (active)” in assay [9]; “inactive and 35.6 µM (active)” in [12]; 10 µM (active) and 20 µM (active) in [14].

Turning to `CCCCOCC1CO1` (centres undefined), the Potency entry in assay [1], in assay [2], in assay [3], in [4], in assay [5] and in assay [6] was “inactive” each time. The Potency result in assay [7], in assay [11], in assay [12], in assay [13], in assay [14] and in assay [15] was “inactive” throughout. Also, the Potency result in assay [16] was “inactive”. Also, the Potency in [8] was 10.1 µM (active) and inactive; in assay [9], 899 nM (active) and inactive; in [10], 63.7 µM (active) and inactive.

Take `ClCc1ccccn1`: the Potency result in assay [1], in [2], in assay [3], in assay [4], in [5] and in assay [6] was “inactive” in each case. The Potency result in [7], in assay [8], in [9], in assay [10], in assay [13] and in assay [14] was “inactive” each time. For the same compound, the Potency result in [15] and in assay [16] was “inactive” each time. The Potency is 39.2 µM (active) in assay [11]; 78.1 µM (active) and inactive in assay [12].

As to `CC1(C)Cc2cccc(O)c2O1`, the Potency result in [1], in assay [2], in assay [3], in [4], in assay [5] and in [6] was “inactive” throughout. In addition, the Potency entry in assay [7], in assay [8], in [9], in assay [10], in assay [11] and in assay [12] was “inactive” in each case. The Potency result in assay [13] and in assay [15] was “inactive” each time.

Take `CCCCCCCC[N+](C)(CCCCCCCC)CCCCCCCC`: the Potency in assay [1] was 30.6 µM (active) and 5.45 µM (active) and 13.7 µM (active); in [2], 54.4 µM (active) and 15.4 µM (active); in [3], 13.7 µM (active) and 4.86 µM (active) and 6.11 µM (active); in [4], 12.2 µM (active) and 13.7 µM (active); in assay [5], 61 µM (active) and 15.4 µM (active) and 21.7 µM (active); in assay [6] it was 12.2 µM (active) and 2.44 µM (active). Further, the Potency is 79.5 µM (active) and inactive and 71 µM (active) in assay [8]; 63.2 µM (active) and inactive and 79.6 µM (active) in assay [9]; 28.2 nM (active) and 56.5 nM (active) and 564 nM (active) in [11]; 5.63 µM (active) and 3.56 µM (active) and 31.7 µM (active) in assay [12]; 28.2 µM (active) and 2.83 µM (active) and 35.6 µM (active) in assay [13]; 39.8 µM (active) and 35.6 µM (active) in assay [14]. In addition, the Potency in assay [15] is 21.8 nM (active) and 39 nM (active) and 977 nM (active); in [16], 1 µM (active) and 449 nM (active) and 6.33 µM (active). Moreover, the Potency entry in [7] and in assay [10] was “inactive” in each case.

`O=C(O)c1nn(Cc2ccc(Cl)cc2Cl)c2ccccc12`: the Potency result in assay [1], in assay [2], in assay [3], in [4], in [5] and in assay [7] was “inactive” each time. For the same compound, the Potency entry in [8], in assay [9], in [10], in [12], in assay [14] and in assay [15] was “inactive” each time. The Potency entry in assay [16] is “inactive”. In addition, the Potency was 60.7 µM (active) and inactive in [6]; 62.8 µM (active) and inactive in assay [11]; 70.5 µM (active) and inactive in assay [13].
